Screening results deposited in PubChem by several laboratories.
MIN6 prolif-1 = inducers of MIN6 beta-cell proliferation, primary screen, ATP luminescence, uHTS; MIN6 cells proliferation, ATPlite luminescence, 48 h; cells starved in 0.2% serum; 100% = growth in 10% serum; 330,000 compounds, 0.29% hits; proliferation, % at 10 µM; AID 2380, 2010;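 active = compounds whose signal lies at least 3.5 SD above the mean of all wells on their plate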;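 note: 0% = DMSO-treated cells in low-serum medium and 100% = 10% serum control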
CendR NRP1 mod = modulators of CendR peptide binding to NRP-1, primary screen, biochemical, fluorescence polarization, uHTS; Neuropilin-1 (Homo sapiens), O14786; FAM-RPARPAR peptide binding to NRP-1; inhibition, % at 25 µM; 360,000 compounds, 0.85% hits; AID 602438, 2012;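 active = inhibition or corrected inhibition above about 18%, plus a signal ratio from 0.5 to 1.5, limit read from the data, passing the limit was not always enough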
A3G deaminase = APOBEC3G DNA deaminase inhibitors, primary screen, biochemical, fluorescence, single-stranded DNA substrate, uHTS; 330,000 compounds, 0.28% hits; DNA dC->dU-editing enzyme APOBEC-3G (Homo sapiens), Q9HC16; recombinant A3G, ssDNA deamination FAM/TAMRA fluorescence; inhibition, % at 20 µM;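 active = inhibition of at least 40% at 20 µM, with no more than 30% in the related APOBEC3A deaminase screen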;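 note: plate controls were DMSO wells with A3G for no effect and wells lacking A3G enzyme for full effect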
Target sequence (Q9HC16 whole entry, looked up): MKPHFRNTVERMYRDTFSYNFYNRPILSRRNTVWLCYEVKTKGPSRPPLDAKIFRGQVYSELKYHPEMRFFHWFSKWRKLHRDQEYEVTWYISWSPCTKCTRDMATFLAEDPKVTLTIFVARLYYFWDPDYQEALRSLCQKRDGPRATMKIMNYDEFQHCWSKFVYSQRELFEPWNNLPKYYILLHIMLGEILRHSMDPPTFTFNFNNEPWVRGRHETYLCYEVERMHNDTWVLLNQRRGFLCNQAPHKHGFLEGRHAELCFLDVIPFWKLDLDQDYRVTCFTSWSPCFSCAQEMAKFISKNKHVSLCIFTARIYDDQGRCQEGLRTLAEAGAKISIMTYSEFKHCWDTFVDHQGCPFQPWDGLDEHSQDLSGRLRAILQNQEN
A3A deaminase = APOBEC3A ssDNA deaminase inhibitors, primary screen, selectivity assay for APOBEC3G inhibitor project, biochemical, FAM/TAMRA oligo cleavage fluorescence | 330,000 compounds, 0.41% hits | recombinant A3A, FAM/TAMRA ssDNA deamination fluorescence | inhibition, % at 20 µM;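 active = at least 40% inhibition at 20 µM here, with at most 30% in a related deaminase screen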;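 note: plate controls were A3A with DMSO for no effect and wells lacking A3A enzyme for full effect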
VLA-4 inh = inhibition in human VLA-4 binding assay, primary screen, VLA-4 allosteric modulator project, MLPCN library, flow cytometry, VLA-4 expressing cells; inhibition, % (about 7 µM as worked out from the volumes in the protocol); AID 2557, 2010; ligand binding flow cytometry; Integrin alpha-4 (Homo sapiens), P13612; 330,000 compounds, 0.2% hits; in the data active = inhibition above about 50%
MIN6 prolif-2 = inducers of beta-cell proliferation in MIN6, confirmation, MIN6 cells, mouse | shares compounds with MIN6 prolif-1 | ATPlite luminescence, 48 h; cells kept in 0.2% serum; scaled between 0.2% and 10% serum | proliferation increase, % at 50 µM | 920 tested, under 10 active;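 active = proliferation increase above 40% at any of the four tested concentrations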
* = called active by the depositor; x = no result shown. Rows were chosen to be rich in hits. Some 1.8% of all compounds tested hit in one or more screens of this group.

SMILES	MIN6 prolif-1	CendR NRP1 mod	A3G deaminase	A3A deaminase	VLA-4 inh	MIN6 prolif-2
COc1cccc(CNC2CCCc3ccccc32)c1OC (centres undefined)	9.1*	5	-6	-6	-5	-3
Oc1ccccc1-c1nc(N2CCCC2)c2ccccc2n1	7.0*	-1	-5	-5	5	6
CCOC(=O)NC1=NCC(C)(C)S1	x	4	x	x	x	x
CC(C)C[C@H](NC(=O)N1CCn2c1nc1ccccc12)C(=O)N1CCCCC1	12*	-7	-1	0	7	-3
CCC(=O)Nc1c(OC(=O)CC)ccc2c(C)cc(=O)oc12	13*	-2	-6	-5	12	2
COc1ccc(N2CC(C(=O)N[C@H](C(=O)NC3CCCCC3)C(C)C)CC2=O)cc1 (some centres undefined)	6	7	-10	-4	4	x
CN(C(=O)C1CCCCC1)C1CCS(=O)(=O)C1 (centres undefined)	-3	14	13	2	8	x
COc1ccc(C(CNC(=O)CCNC(=O)c2ccc(Br)cc2)N2CCOCC2)cc1 (centres undefined)	12*	1	-8	-2	0	-2
Cc1noc(C)c1COc1ccccc1C(=O)Nc1cccc(S(=O)(=O)N(C)C)c1	14*	-2	-12	-4	2	-2
CC(C)CCNC(=O)COC(=O)/C=C/c1ccc2ccccc2n1	7.2*	-5	-7	0	6	-2
COc1ccc(C2=NOC(C(=O)NCc3cccnc3)C2)cc1 (centres undefined)	-3	-2	-8	-4	4	x
COc1ccc(Cn2c(C3CC3)nc3ccc(NC(=O)c4ccco4)cc3c2=O)cc1	5.5*	-2	3	3	2	-5
CCOC(=O)c1[nH]c2ccc(OC)cc2c1NS(=O)(=O)c1ccc(Cl)s1	5.3*	-10	-9	-6	-9	-6
CCc1nnc(NC(=O)COc2ccc3c(c2)OCO3)s1	0	-14	-7	1	-6	x
Cc1cc(C)cc(Nc2nc(-c3ccc(S(=O)(=O)N4CCCC4)cc3)cs2)c1	-5	0	-6	-2	8	x
O=C(c1ccccc1)N1CCCC(c2ccc(Cl)cc2)=N1	5.4*	6	-5	0	-5	-6
Cc1c(NC(=O)C(C)OC(=O)CC2CC3CCC2C3)c(=O)n(-c2ccccc2)n1C (centres undefined)	9.1*	0	-4	1	8	-2
COc1ccc(C2(C)NC(=O)N(Cc3cc(Cl)cc4c3OCOC4)C2=O)cc1OC (centres undefined)	15*	-4	-2	3	29	-6
Cc1nn(-c2ccccc2)c(N2CCCC2)c1C=O	3	-3	-7	-4	-3	x
CNC(=O)c1ccccc1NC(=O)c1cccc(S(=O)(=O)N2CCCCC2)c1	7.6*	17	-13	2	1	-4
COc1ccc(CC(=O)NCCS(=O)(=O)N2CCN(c3ccccc3)CC2)cc1	11*	1	-4	1	1	0
COc1ccc2[nH]c3c(c2c1)CC(C)NC3=O (centres undefined)	7.3*	10	-4	-7	11	4
CCCc1n(CC(O)COCC2CC=CCC2)c2ccccc2[n+]1C (centres undefined)	-3	-3	9	37	6	x
CCn1c(-c2ccccc2Cl)nn(CC(=O)Nc2ccc(OC)cc2)c1=S	-2	-2	-6	-4	-61	x
N#C/C(=N/Nc1ccc(OC(F)(F)F)cc1)C(N)=S	-4	-7	14	2	-12	x
COc1cc(/C=N/NS(=O)(=O)c2ccc3ccccc3c2)ccc1OCCN1CCOCC1	0.0*	2	-7	1	-25	-5
COc1ccccc1Nc1ccncc1[N+](=O)[O-]	8.1*	4	-6	-2	6	6
O=C(NN1CCOCC1)c1cn(-c2ccccc2)nc1-c1cccs1	-5	0	-6	1	-1	x
O=C(CCN1C(=O)COc2ccccc21)NCCN1CCN(c2ccccc2F)CC1	6.7*	-1	-8	-3	7	-2
Cc1ccc(SCC(=O)OCC(=O)NC(C)c2ccc(Br)cc2)cc1 (centres undefined)	-3	9	1	-2	7	x
